# Screens as filed in PubChem.
# Only some compounds are listed: those with a hit (about 2.3% of all), similar ones and a draw of the others.
# Tau fibril FP = tau fibrillization inhibition (FP). P10636. K18 P301L tau heparin fibrillization, Alexa594 FP, 6 h. Potency, µM (series often up to 57.7 µM), inactives show top-dose activity, negative = inhibition, usual class: inhibitors. 0.39% of 280,000 active; also: potency is read from the fitted curve at half-maximal effect; nearly all actives have a fitted effect of over 55% in size
# Target sequence (P10636 561-689 P618L limits assumed): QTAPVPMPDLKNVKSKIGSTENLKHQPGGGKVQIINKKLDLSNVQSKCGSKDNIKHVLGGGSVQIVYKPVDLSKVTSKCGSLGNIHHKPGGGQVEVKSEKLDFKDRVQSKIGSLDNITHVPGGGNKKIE
#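 Quantitative HTS format: compounds meet 15 uM recombinant K18 P301L tau and Alexa 594-tau tracer in 100 mM sodium acetate pH 7; 20 uM heparin triggers fibrillization at 37 C over 6 hr; FP gives the signal.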
# Tau fluor cs = counter-screen for tau fibril formation inhibitors; tau K18 P301L Alexa594 fluorescence, heparin fibrillization; Potency, µM (series often up to 57.7 µM), for inactives: top-dose activity change, negative = decrease; 0.93% of 280,000 active; also: potency is read from the fitted curve at half-maximal effect; nearly all actives have a fitted effect of over 55% in size
#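 Human K18 P301L tau (15 uM unlabeled plus 0.24 uM Alexa 594-labeled, final) in 100 mM sodium acetate pH 7 was mixed with compound and 20 uM heparin and incubated 6 hr at 37 C.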
# USP1 inh = inhibitors of human USP1/UAF1 deubiquitinase. O94782. recombinant USP1/UAF1, Ub-Rhodamine cleavage fluorescence. Potency, µM (doses to about 57.1 µM), inactives show at the highest dose activity change, negative = inhibition, actives largely listed as inhibitors. 0.23% of 390,000 active. AID 743255; also: potency is read from the fitted curve at half-maximal effect; nearly all actives have a fitted effect of over 60% in size
#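 USP1/UAF1 complex (1 nM) preincubated 15 min at room temperature with compound, then Ub-Rho substrate (150 nM final) added. Kinetic fluorescence at 480/540 nm over 6 reads at 60 s intervals; 50 mM HEPES pH 7.8, 0.5 mM EDTA, 0.1 mg/ml BSA, 1 mM TCEP, 0.01% Tween-20.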
# FBPA coupling cs = inhibits coupling enzyme system, counter-screen for aldolase hits | activity change, negative = inhibition, % at 58.2 µM, hits read low | 0.67% of 290,000 active | coupling enzyme system counterscreen, AmpLite Red fluorescence; in the data active = activity change below about -30%
#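 Compounds tested against the coupling enzymes alone at 57.5 uM final; readout was AmpLite Red fluorescence (525/598 nm) after 20 min at RT.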
# Tau ThT inhib = blocks human tau fibril formation measured by thioflavin T. P10636. 2.1% of 270,000 active. Potency, µM (doses to about 57.4 µM), inactives show at the highest dose activity, negative = inhibition, hits mostly inhibitors. recombinant tau K18 P301L, heparin-induced fibrillization, ThT fluorescence; also: potency is read from the fitted curve at half-maximal effect; nearly all actives have a fitted effect of over 55% in size
#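 Using a mix of unlabeled (15 uM) and Alexa 594-labeled (0.24 uM) tau K18 P301L, heparin-triggered fibrillization over 6 hr at 37 C was scored by ThT fluorescence.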
# * marks the source's active call; other numbers are inactive results; ? = inconclusive; · = no result given; [ ] = another dose, or the depositor's remark. Unless noted, calls follow the shape of the dose curve; as a rule, active = well fitted curve in the direction sought with a large enough effect; inconclusive = small, poorly fitted or top-dose-only effect, or another doubt; inactive = no such curve, though single readings can be large; an effect the other way counts as inactive or inconclusive. % is scaled to controls: 0 for no effect and ±100 for the full control effect.
SMILES,Tau fibril FP,Tau fluor cs,USP1 inh,FBPA coupling cs,Tau ThT inhib
Nc1ncnc2c1c(I)cn2C1OC(CO)C(O)C1O (stereo not drawn),-12.3%,-6.3%,·,-1.1,-1.4%
Cc1nc2c(-c3ccc(F)cc3)c(C)nn2c(C)c1CCC(=O)Nc1ccccc1,-11.3%,-8.3%,-23.0%,5.3,9.1%
CC(=O)N(C1=C(N2CCOCC2)C(=O)c2ccccc2C1=O)c1ccc(C(=O)O)cc1,?,17.8µM*[quencher],?,-53.7*,14.1µM*
CCOc1ccc(-n2nc3ccc(NC(=O)c4cccc(F)c4)cc3n2)cc1,?,-5.9%,-28.0%,·,?
O=C1S/C(=C\c2ccc(N3CCOCC3)o2)C(=O)N1Cc1c(F)cccc1Cl,3.6%,-9.9%,3.98µM*,-40.6*,?
CCOc1cc(C#N)c(NC(=O)c2ccc(OC)c(S(=O)(=O)N3CCCCC3)c2)cc1OCC,-3.4%,-25.8%,-14.0%,·,-1.7%
O=C(NCc1ccc(OC(F)(F)F)cc1)c1cccc2c1C(=O)c1ccc(N3CCC(Cc4ccccc4)CC3)cc1S2(=O)=O,·,·,389.6%,·,·
O=[N+]([O-])c1ccc(N2CCCCC2)cc1,-8.0%,-18.6%,-4.9%,2.7,8.91µM*
CN(C)C(CNC(=O)c1cc(-c2ccco2)nc2ccccc12)c1ccccc1 (stereo not drawn),·,·,-12.5%,·,·
Oc1ccc(N=Nc2nc(-c3ccccc3)c(-c3ccccc3)[nH]2)cc1,?,11.2µM*[quencher],-20.4%,-0.2,4.47µM*
O=C1/C(=C\c2ccco2)SC(=S)N1c1ccccc1,?,?,-14.9%,-5.8,25.1µM*
CC1(C)CC(NC(=O)c2ccccc2)CC(C)(C)N1,·,·,-8.0%,2.6,·
Cc1ccc(-c2nnc3c4ccccc4c(-c4ccccc4)nn23)cc1,-0.6%,-1.2%,-23.8%,·,-0.3%
Cn1c(=O)c2c(nc(N/N=C/c3ccc(OC(=O)c4ccco4)cc3)n2Cc2ccccc2Cl)n(C)c1=O,10.0%,7.94µM*[quencher],-3.8%,0.5,?
COc1cc(/C=C/C(=O)c2ccc(Cl)s2)cc(OC)c1O,5.3%,?,-4.2%,-1.5,14.1µM*
Cc1cc(C)c(S(=O)(=O)Nc2cc(SCC(=O)O)c(O)c3ccccc23)cc1C,25.1µM*,?,?,-52.8*,12.6µM*
CCCS(=O)(=O)N1CC(=O)N(c2cc(C)ccc2C)C(C)(C(=O)NC2CCCCCC2)C1 (stereo not drawn),-2.6%,-1.6%,?,·,-0.9%
CCNc1nc2c(c(=O)[nH]c(=O)n2C)n1CC(C)C,-3.0%,0.6%,?,-1.3,-4.3%
Cc1cc(O)c(C(C)C)cc1N=Cc1ccccc1O,8.91µM*,?,?,-50.6*,3.55µM*
Cc1nc2c(C)cccc2cc1C(=O)N/N=C/c1ccc(N(C)C)cc1,0.1%,?,-21.4%,4.3,10µM*
N/C(=N\OC(=O)c1ccc(Cl)c(Cl)c1)c1ccccn1,0.1%,2.8%,-16.6%,5.2,?
COc1ccc(N(CC(=O)Nc2cc(Cl)ccc2C)S(=O)(=O)c2c(C)n[nH]c2C)cc1,·,·,-25.2%,·,·
O=C(O)c1ccc(NS(=O)(=O)c2ccc3c(c2)C(=O)c2ccccc2C3=O)cc1,6.0%,-24.9%,-17.0%,-0.1,?
COc1cc(/C=C/C(=O)N2C(=O)c3cccc(N)c3C2=O)cc(OC)c1OC,?,-14.7%,-7.3%,0.2,?
Clc1ccc(-c2cnn3c(-c4ccncc4)ccnc23)cc1,1.7%,0.6%,-11.2%,1.9,2.51µM*
SMILES,Tau fibril FP,Tau fluor cs,USP1 inh,FBPA coupling cs,Tau ThT inhib
CNc1ccc(Br)cc(C(=O)/C=C/c2ccc(OC)cc2OC)c1=O,?,?,-17.0%,-38.5*,11.2µM*
O=C(Oc1ccc(NC2=C(Cl)C(=O)c3ccccc3C2=O)cc1)c1ccc([N+](=O)[O-])cc1,?,2.82µM*[quencher],-14.0%,-15.6,3.16µM*
CCOC(=O)c1ccc(NC(=S)NCCc2ccccc2F)cc1,28.2µM*,20µM*[quencher],-15.0%,1.3,-23.8%
O=C(Nc1ccc2snnc2c1)Nc1cccc2ccccc12,25.1µM*,7.94µM*[quencher],-1.4%,-3.6,-0.1%
CN(C)S(=O)(=O)c1ccc(NC=O)cc1,3.1%,7.7%,-25.7%,2.1,1.4%
CC(=O)N(C1=C(O)c2ccccc2C(=O)C1=O)C1CCCCC1,4.2%,-15.0%,3.7%,-2.7,-22.9%
CCOc1ccc(NC(=O)NC(C)c2c(-n3cccc3)sc3c2CCN(CC)C3)cc1 (stereo not drawn),11.7%,?,-11.3%,·,-12.9%
c1ccc(C2Nc3cccc4cccc(c34)N2)cc1,·,·,?,-10.7,·
C[C@H]1COC(=O)[C@H](CC(=O)OC(C)(C)C)C/C=C\C[C@@H](CC(=O)NCCO)C(=O)N1,·,·,-3.5%,·,·
O=S(=O)(Nn1c(O)c(C=C2N=c3ccccc3=N2)sc1=S)c1ccccc1,0.2%,?,-23.8%,3.1,11.2µM*
Cc1cccc(NC(=O)NCCn2c(=O)oc3ccc(C)cc32)c1,5.2%,-3.6%,-19.3%,·,0.5%
Cc1ccc(O)c(N=Cc2ccc(C)s2)c1,?,?,-5.5%,-9.2,22.4µM*
COC(=O)c1nc2ccc(N3CCOCC3)cc2c(C)c1C(=O)OC,3.5%,2.0%,-19.2%,-50.5*,?
CCOC(=O)c1ccoc1CSCc1ccc(C(=O)OC)o1,?,-27.7%,-17.3%,-0.5,25.1µM*
Cc1cccc(C)c1NC(=O)NCCc1c[nH]c2ccccc12,8.2%,-15.7%,-14.6%,·,-5.4%
COc1ccccc1N=C1SC(C(=O)Nc2cccc(Cl)c2Cl)C(N)=C1C(N)=O (stereo not drawn),?,17.8µM*[quencher],-7.8%,0.3,25.1µM*
C/C(CC(=O)N1CCN(C=O)CC1)=N\NC(=O)c1cc2ccccc2cc1O,?,?,-19.3%,-11.5,25.1µM*
CCOc1cc(/C=C/C(=O)c2ccc(OC)c(CN3CCOCC3)c2)cc(Br)c1O,·,·,35.5µM*,1.6,·
COC(=O)c1ccc(OC)c(CN2CCCN(Cc3ccc(F)cc3)S2(=O)=O)c1,·,·,-2.7%,-30.8*,·
COC(=O)CCC(=O)OC1(C)C(=O)C=C2C=C(C3CC3)N(c3ccccc3)C=C2C1=O (stereo not drawn),-0.7%[11.6 µM],-13.5%[11.6 µM],?,-41.1*,?
O=C1Nc2ccccc2/C1=C/C(=O)c1cccs1,3.3%,-26.2%,-21.8%,-3.8,17.8µM*
O=C(CNC(=O)c1ccc(OC(F)F)cc1)Nc1cccc(S(=O)(=O)N2CCCC2)c1,·,·,-21.3%,·,·
CC(C)(C)OC(=O)NCc1ccc(NC(=O)c2nc[nH]c2C(=O)N[C@@H](Cc2ccccc2)C(=O)OC(C)(C)C)cc1,8.91µM*,?,-25.1%,-12.3,?
CCOC(=O)C1=C(c2ccccc2)c2ccc(OC)cc2N(S(=O)(=O)C(F)(F)F)C1C(=O)OCC (stereo not drawn),9.0%,-17.9%,-31.5%,-6.2,-14.4%
Cc1[nH]n(S(=O)(=O)c2ccccc2)c(=O)c1N=Nc1cccc(Cl)c1,·,·,-12.2%,1.1,·
CC(=O)N1CC[C@@H]2CC(=O)C[C@@H](C)[C@@H]21,3.4%[126 µM],-2.3%[126 µM],·,2.8,-4.5%[126 µM]
